Compound activity from PubChem.
EphB4 antag – EphB4-ephrin-B2 interaction antagonism; P54760; EphB4 LBD / TNYL-RAW-Alexa532 peptide, fluorescence polarization; inhibition, % at 7 µM; 97,000 compounds, 0.15% hits; AID 720;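 active = inhibition above the screen-wide mean inhibition plus 3 SD, cut at about 15% in these data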
D1 mod – allosterically modulates the human D1 dopamine receptor | P21728 | HEK293 D1, CRE-luciferase, dopamine EC30 potentiation; actives deviate in either direction | B-score at 10 µM | 58,000 compounds, 5.9% hits;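 active = luminescence count or its row- and column-corrected plate score outside the 99.7% band of the plate's sample wells, on either side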
DAT uptake mod – changed human dopamine transporter uptake under cocaine IC80; AID 449768; B-score at 10 µM; 110,000 compounds, 1.3% hits; LLC-PK1 hDAT cells, [14C]-dopamine uptake with cocaine IC80; actives deviate in either direction;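 active = Z score or B-score, a plate-position-corrected score, falls beyond the plate's 99.7% confidence bounds, in either direction; inactive = both scores lie inside the 99.7% bounds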
D1 mod confirm – D1 receptor (human) allosteric modulation, confirmed; luminescence at 10 µM; 2,200 compounds, 88% hits; HEK293 D1 CRE-luciferase, dopamine EC30 potentiation; stronger effect = higher value; shares compounds with D1 mod;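 active = luminescence in either of two replicates above the same-plate mean plus 3 SD of the low-dose dopamine control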
D1 ag no DA – secondary test of D1 modulators: activity without dopamine; shares compounds with D1 mod; HEK293 D1 CRE-luciferase, luminescence, no dopamine; stronger effect = higher value; luminescence at 10 µM; 1,900 compounds, 0.8% hits; in the data active = luminescence above about 3900
Isoprot counter – counter-screen for D1 modulators: isoproterenol response in HEK293 cells | AID 647 | shares compounds with D1 mod | HEK293 D1 CRE-luciferase, isoproterenol EC30 counter-screen | calls only at 10 µM | 2,200 compounds, 63% hits;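 active = luminescence in either replicate above plate mean of wells with a partly effective reference agonist dose plus 3 SD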;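 also: isoproterenol raises cAMP through native beta-adrenoceptor Gs so signal bypasses D1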
Hits are given with their value; i = inactive; nt = no result shown; + = active, no number. Only a selection was taken, and hits are over-represented in it overall.

SMILES | EphB4 antag | D1 mod | DAT uptake mod | D1 mod confirm | D1 ag no DA | Isoprot counter
CCNc1cc2n(c(=O)n1)CCc1cc(OC)c(OC)cc1-2 | i | i | i | nt | nt | nt
CCOC(=O)C1=C(C)N(CCCC(=O)O)C(=O)NC1C(CC)CC (stereo unspecified) | nt | nt | i | nt | nt | nt
C/C=C1\COC(C(=O)NCCCN2CCCC2=O)(C(F)(F)F)C=C1C=C(C)C (stereo unspecified) | nt | nt | i | nt | nt | nt
CCOC(=O)C1CCCN(Cc2ccc(OCC)cc2)C1 (stereo unspecified) | i | nt | i | nt | nt | nt
Cc1ccc2c(c1)N(C(=O)CSc1nncn1C)C(C)(C)c1ssc(=S)c1-2 | i | 2.8 | i | 6228 | nt | +
C=CCCN(C(C(=O)OC)C(C)C)S(=O)(=O)c1ccccc1Br (stereo unspecified) | nt | nt | i | nt | nt | nt
COc1ccc(C(=O)n2nc(-c3ccccc3)nc2SC)cc1 | i | nt | i | nt | nt | nt
CCCCNC(=O)c1ccc2nc(-c3ccco3)c(-c3ccco3)nc2c1 | nt | 3.8 | i | 8120 | i | i
O=C(NCc1ccc(OC(F)(F)F)cc1)C1CC(c2ccccc2C(F)(F)F)=NO1 (stereo unspecified) | nt | nt | i | nt | nt | nt
Brc1ccc(-c2nc(-c3ccccn3)no2)o1 | i | nt | i | nt | nt | nt
Cc1ccc(-c2[nH]nc3c2C(c2ccoc2)C(C#N)=C(N)O3)cc1C (stereo unspecified) | i | 11 | i | 18284 | i | +
CCOc1ccc(NC(=O)CSc2nnc(Cn3cnc4ccccc43)n2C)cc1 | i | nt | i | nt | nt | nt
COc1ccc(-n2c(SCC(=O)N3CCCC3)nc3c([nH]c4ccccc43)c2=O)cc1 | nt | i | nt | nt | nt | nt
CC(NS(=O)(=O)c1ccc(CCC(=O)NCc2cccnc2)cc1)c1ccccc1 (stereo unspecified) | i | nt | i | nt | nt | nt
CCCCCCNc1cc2n(c(=O)n1)CCc1cc(OC)c(OC)cc1-2 | i | 3.2 | i | 13732 | i | +
Cn1cccc1Cc1nnc(SCC(=O)Nc2ccc3c(c2)OCO3)n1CCc1ccccc1 | nt | i | i | nt | nt | nt
O=C(Nc1ccccc1)c1ccc(Br)o1 | nt | nt | i | nt | nt | nt
CCNc1nc(NC(C)(C)C)nc(N(CC)n2cnnc2)n1 | i | 2.72 | i | 8308 | i | i
CCOC(=O)c1cnc(SC)nc1Sc1cc(Cl)ccc1Cl | i | nt | i | nt | nt | nt
COc1ccc(-c2cc(C(=O)N3CCc4ccccc4C3)no2)cc1OC | i | 4.63 | i | 10752 | i | +
COc1ccccc1C1=Nn2c(nnc2C2CCCCC2)SC1 | i | 11 | i | 20508 | i | +
O=C(OCCN(C1=NS(=O)(=O)c2ccccc21)c1ccccc1Cl)c1ccc(Cl)cc1 | i | nt | i | nt | nt | nt
Cc1cccc2cc(CN(Cc3nnnn3C3CCCC3)C3CCCCC3)c(=O)[nH]c12 | i | i | i | nt | nt | nt
CCOC(=O)C(CCSC)NC(=O)CN (stereo unspecified) | nt | 4.8 | i | i | i | i
COc1cc(-c2nnc3sc(-c4cccs4)nn23)cc(OC)c1OC | nt | i | i | nt | nt | nt
SMILES | EphB4 antag | D1 mod | DAT uptake mod | D1 mod confirm | D1 ag no DA | Isoprot counter
CCOC(=O)N1CCC(N2Cc3cccc(C(=O)NCc4ccccc4OC)c3C2=O)CC1 | nt | 4.9 | i | i | i | i
COC(=O)c1ccc(CSc2ccc3nnc(-c4cccc(F)c4)n3n2)o1 | i | i | i | nt | nt | nt
CSc1ccc(S(=O)(=O)NCc2ccc(Cl)cc2Cl)cc1 | i | nt | i | nt | nt | nt
CCOC(=O)CCn1c2nc(C)cc(C)c2c(=O)n1-c1ccccc1 | i | 2.2 | i | i | i | i
COc1ccc(C(=O)NCC(=O)n2nc(C)cc2C)cc1OC | i | nt | i | nt | nt | nt
Fc1ccc(-n2c(-c3ccco3)nc3nc4ccccc4nc32)cc1 | i | 15 | i | 25288 | i | +
COC(=O)c1ccccc1NC=C1C(=O)OC2(CCCCC2)OC1=O | nt | nt | i | nt | nt | nt
C#CCNC(=O)C1=C[C@H](C2CCCCC2)C[C@H](OCCCCO)O1 | nt | nt | i | nt | nt | nt
Cc1ccc(C(=O)C(NC(=O)c2ccco2)Nc2sc3c(c2C(N)=O)CCCC3)cc1 (stereo unspecified) | i | nt | i | nt | nt | nt
CC1(C)CC(=O)C(C=Nc2ccccc2C(=O)O)=C(O)C1 | i | nt | i | nt | nt | nt
Cc1ccc(-c2nn(C)c(=O)c3ccccc23)cc1S(=O)(=O)NCCO | i | 4.14 | i | 6200 | i | i
COc1ccc(CN2CCN(S(=O)(=O)c3ccc(NC(C)=O)cc3)CC2)cc1OC | i | 5.2 | i | 15368 | i | +
CCC(=O)Nc1c2c(nn1-c1ccc(OC)cc1)CS(=O)C2 (stereo unspecified) | i | i | i | nt | nt | nt
CCOc1cc(-c2noc(-c3cccnc3)n2)ccc1OC | i | 19 | i | 21224 | nt | +
O=C(Nc1ccnc(-c2cccnc2)n1)c1cccc(Cl)c1Cl | i | nt | i | nt | nt | nt
